Bioassay records deposited in PubChem by National Center for Advancing Translational Sciences (NCATS).
Compounds with a hit are over-represented: about 3.3% of the library has one in this group of screens.
HCV inh – HCV inhibition | Potency, µM (highest dose often 41.8 µM), without a hit: at the top dose activity change, negative = inhibition, most hits filed as inhibitors | 340,000 compounds, 3.4% hits | AID 651820 | Huh7.5.1 HCVcc-Cre infection, luciferase reporter, 44 h; active means well fitted inhibition curve with a large enough effect; inconclusive means small, poorly fitted or top-dose-only effect, or another doubt; inactive means no such curve, though single readings can be large or run the other way
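Luciferase read-out (15 sec integration) after a 15 min room-temperature substrate step quantifies HCVcc-Cre infection. Cells, 1,000 per well, had compound added 4 h post-plating, then virus at ~0.5 moi, and were cultured 44 h.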
Vaccinia Venus – inhibitors of vaccinia virus (Venus reporter). Potency, µM (highest dose often 36.5 µM), without a hit: top-dose activity change, negative = inhibition, actives largely listed as inhibitors. Vaccinia virus Venus reporter expression, fluorescence. AID 720580. 330,000 compounds, 0.46% hits; calls by dose curve; tested in A549 cells; further: nearly all actives have a fitted effect of over 30% in size
VACV mCherry inh – inhibitors of vaccinia virus infection (mCherry reporter signal) | AID 720579 | Vaccinia virus mCherry reporter infection, fluorescence | Potency, µM (titrated, usually from 36.5 µM), for the others: at the top dose activity change, negative = inhibition, actives largely listed as inhibitors | 310,000 compounds, 0.63% hits; calls by dose curve; tested in A549 cells; further: nearly all actives have a fitted effect of over 35% in size
Starred values were filed as active, the others as inactive; i = inactive; u = inconclusive; x = no result given; [ ] = another dose, or the depositor's remark. On the % scale 0 is the no-effect control and ±100 the full control effect; potency means the concentration at half of the fitted maximal effect.

SMILES	HCV inh	Vaccinia Venus	VACV mCherry inh
CCC(C(=O)NC1CCCC1)n1c(C2CC2)nc2ccccc21 (stereo not drawn)	x	-5%	6%
COc1ccc(CN2CC(=O)N(c3ccccc3OC)C2=S)cc1OC	-3%	2%	12%
COc1cc2nc(CN3CCOCC3)n(CC(=O)NCC(F)(F)F)c(=O)c2cc1OC	11%	x	x
O=C(Oc1c(Cl)cc(Cl)c2cccnc12)N1CCCCC1	-25%	x	x
O=C(Nc1ccncc1)c1ccc(Cl)c(S(=O)(=O)N2CCc3ccccc32)c1	10µM*	-25%	-19%
CCCNCC(=O)Nc1cccc(S(=O)(=O)NC2=NCCCCC2)c1	0%	4%	-13%
Cc1ccc(NC(=O)NC(=S)NC(=O)c2ccccc2)cc1	6%	7.1µM*	u
Cc1[nH]c2ccccc2c1C(c1c[nH]c2ccccc12)c1c(C)[nH]c2ccccc12	x	11%	6%
O=C(NNC(=O)C(c1ccccc1)c1ccccc1)c1ccccn1	6.3µM*	u	u
Cc1ccc(N(CCC#N)C(=O)CSc2nnc3ccccn23)cc1	9%	x	x
COC(=O)c1ccc2c(c1)C(C)(C)C(/C=C/c1ccccc1O)=[N+]2C	7.9µM*	x	x
Clc1cccc(CNCCCSc2ncccn2)c1	-10%	-5%	-13%
Cc1ccc(CNC(=O)C(CC(C)C)NS(=O)(=O)c2ccc3c(c2)oc(=O)n3C)cc1 (stereo not drawn)	x	-2%	-11%
O=C(NCc1ccncc1)c1cccc(S(=O)(=O)N2CCc3ccccc32)c1	11µM*	x	x
CN(C)c1ccc(C(CNC(=O)c2ccc(C(C)(C)C)cc2)N2CCCC2)cc1 (stereo not drawn)	x	-27%	-22%
COc1ccc(N2CCN(C(=O)C3CCN(C(=O)c4ccc([N+](=O)[O-])cc4)CC3)CC2)cc1	-6%	-3%	-15%
O=C(OCc1cc(=O)n2nc(C3CCCCC3)sc2n1)c1ccccc1Cl	x	13%	10%
CCOc1ccccc1CNC(=O)C1CCN(c2nnc(C)c3c(C)n(-c4ccc(C)cc4)nc23)CC1	11µM*	11µM*	11µM*
O=C(c1ccc(S(=O)(=O)NCc2ccco2)cc1)N1CCCC1	-1%	-14%	i
CC(C)c1ccc(NC(c2nnc(-c3ccccc3)o2)c2ccc(F)cc2Cl)cc1 (stereo not drawn)	x	-14%	-9%
COCCNC(=O)CCN1C(=O)c2cccnc2Oc2ccc(C)cc21	x	-11%	-8%
CCCCn1c(C)c(C(=O)OCC)c2c(CN3CCOCC3)c(O)ccc21	25µM*	-17%	-22%
CCCCn1cnc2c(SCc3cccc(F)c3)nc(N)nc21	u	-2%	-3%
N#CCC(=O)N/N=C/c1c(-c2ccccc2)n(-c2ccccc2)c2ccccc12	14µM*	-1%	i
O=C(c1ccc(C(F)(F)F)cc1)N(Cc1cc2ccc(F)cc2nc1N1CCOCC1)C1CC1	x	-1%	-5%
SMILES	HCV inh	Vaccinia Venus	VACV mCherry inh
O=C(CSc1nc2ccccc2c2c1CCCC2)N1CCOCC1	u	-4%	u
CCCCn1c(SCC(=O)c2cc(OC)ccc2OC)nc2cc(S(N)(=O)=O)ccc21	-29%	-22%	-3%
CN(C)CC/C=C1\c2ccccc2COc2ccccc21	u	-8%	-14%
CN1/C(=C\C=[N+](C)c2ccccc2)C(C)(C)c2ccccc21	11µM*	u	-11%
Cc1nn(CCCC(=O)NC2CCC(C)CC2)c(=O)c2nn(-c3ccccc3)c(C)c12 (stereo not drawn)	-4%	x	x
Oc1ccc(Nc2nc(-c3ccc(Cl)cc3)nc3ccccc23)cc1	x	-26%	-27%
CC[n+]1ccc(/C=C/c2c[nH]c3ccccc23)cc1	2.8µM*	x	x
CC(C1OC(C)(C)C(O)C1O)C1CC[C@@]2(C)C3=CCC4C(C)(C)C(=O)CC[C@]4(C)C3CC[C@@]12C (stereo partly drawn)	x	-9%	-12%
CC(Sc1nc(N)cc(=O)[nH]1)C(=O)Nc1nc2c(s1)CCCC2 (stereo not drawn)	-3%	0%	i
CCc1c(C2(O)CCCCC2)[nH]c2ccc(C#N)cc12	-14%	u	-17%
Cc1cc(Br)ccc1OCCCCNC(C)(C)C	13µM*	-23%	u
CCOC(=O)c1cc(-c2ccc(OC)cc2)n(CCC(=O)NC2CCN(Cc3ccccc3)CC2)c1C	u	u	-22%
NC(Cc1ccc(C(F)(F)F)cc1)c1csc(Nc2ncccn2)n1 (stereo not drawn)	x	-14%	-1%
CCc1ccc(NC(=O)N2CC=C(c3c[nH]c4ccccc34)CC2)cc1	x	-20%	-21%
Cc1ccc(C)c(Cn2c(O)c(N=NC(=S)Nc3ccccc3F)c3ccccc32)c1	3.2µM*	x	x
CCc1cccc(C)c1NC(=O)C(CC)Sc1nncn2c1cc1occc12 (stereo not drawn)	x	-5%	0%
CC(C)c1ccc(S(=O)(=O)/N=C2/C=C(Sc3ncn[nH]3)C(=O)c3ccccc32)cc1	2.5µM*	u	11µM*
CN1/C(=C\C=N\O)C(C)(C)c2ccccc21	4%	-5%	-1%
CC(=O)Nc1cccc(NC(=O)CSc2cn(CC(=O)N(C(C)C)C(C)C)c3ccccc23)c1	x	0%	-5%
O=C(NCCN1CCOCC1)c1cnn(-c2nccc(-c3ccccc3F)n2)c1C1CC1	x	u	-1%
COc1cc(NC(=O)Nc2ccc(Cl)c(Cl)c2)c(C(=O)O)cc1OC	27%	x	x
Cc1ccc(-n2nc3c(N4CCCC(C(=O)NCc5ccc(Cl)cc5)C4)nnc(C)c3c2C)cc1 (stereo not drawn)	x	-17%	-8%
CCOc1cc(Br)c(COc2ccc(C)nc2[N+](=O)[O-])cc1OCC	8.9µM*	4%	-15%
NC(=O)c1c(NC(=O)c2cccs2)sc2c1CCCCCC2	10µM*	-27%	u
O=C(c1cccs1)N1N=C(c2ccccc2)CC1c1ccccc1 (stereo not drawn)	14µM*	-18%	-14%
SMILES	HCV inh	Vaccinia Venus	VACV mCherry inh
CC(C)(C)OC(=O)N1CCC(NC(=O)c2[nH]cnc2C(=O)Nc2ccc(Cl)cc2)CC1	15%	14µM*	-28%
COc1ccc(CCC(=O)NCCS(=O)(=O)N2CCN(c3ccccc3F)CC2)cc1	-23%	u	-14%
Oc1c(CN2CCOCC2)cc(COCc2ccccc2)c2cccnc12	u	u	7.1µM*
CC[C@]12c3[nH]c4ccc(Cl)cc4c3CCN1C(=O)[C@@H](CC(=O)NCCN1CCOCC1)C[C@@H]2C(=O)N1CCN(C(=O)c2ccco2)CC1	-1%	-6%	-24%
COCc1c(C(=O)NC2CCCC2)cnn1-c1nccc(-c2cccs2)n1	x	-8%	i
CC(C)NC(=O)c1cnn2c1NC(c1cccs1)CC2C(F)(F)F (stereo not drawn)	2.8µM*	-19%	-22%
